# In PubChem BioAssay (NCATS):
# Inconclusive results are not listed. A number with no mark means an inactive call. Calls follow the shape of the dose curve; as a rule, active = well fitted activation curve with a large enough effect; inconclusive = small, poorly fitted or top-dose-only effect; inactive = flat fitted curve, though single readings scatter.
# Biological target: Cellular tumor antigen p53 (Homo sapiens) (UniProt P04637)
# Experiment: Primary qHTS for small molecule compounds that upregulate eGFP-tagged delta133p53alpha (in C-terminal) cells. (AID 2060324);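 also: 0% = DMSO wells and 100% = 57.5 µM 5-azacytidine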
# Details: NCI-H358 delta133p53alpha-eGFP (C-terminal tag), GFP fluorescence imaging, 24 h; series mostly up to 57.5 µM; GFP increase (activation): at the top concentration
# Method in brief: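 C-terminal eGFP-tagged delta133p53alpha NCI-H358 line; dox-induced (100 ng/ml, 24 h) then plated without dox; compounds pinned in titration, 24 h 37 °C/5% CO2; PFA fix, Hoechst nuclei; GFP by LSC.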
# Sequence of Cellular tumor antigen p53 (Homo sapiens) (P04637 whole entry, looked up): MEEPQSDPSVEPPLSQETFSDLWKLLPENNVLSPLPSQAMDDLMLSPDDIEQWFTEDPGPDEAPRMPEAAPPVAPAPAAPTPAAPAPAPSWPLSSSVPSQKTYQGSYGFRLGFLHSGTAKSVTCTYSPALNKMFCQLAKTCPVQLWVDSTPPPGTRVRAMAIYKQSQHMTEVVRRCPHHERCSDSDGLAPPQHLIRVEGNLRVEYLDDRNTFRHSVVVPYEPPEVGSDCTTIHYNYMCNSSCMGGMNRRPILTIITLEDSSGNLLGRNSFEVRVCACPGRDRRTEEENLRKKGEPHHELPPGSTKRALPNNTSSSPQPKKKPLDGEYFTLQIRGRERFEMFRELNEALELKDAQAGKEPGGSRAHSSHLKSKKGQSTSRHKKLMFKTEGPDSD
row,SMILES,GFP increase (activation) [%]
1,O=c1[nH]ccc2c(O)cccc12,3.94
2,O=S(=O)(c1cccc2c(Cl)cccc12)N1CCCNCC1,15
3,COc1ccc(CCN(C)CCCC(C#N)(c2cc(OC)c(OC)c(OC)c2)C(C)C)cc1OC (stereo not given),4.36
4,NC[C@H]1O[C@@H](n2cnc3c(N)ncnc32)[C@H](O)[C@@H]1O,-0.177
5,COc1ccc(-c2ccc(N)[n+](CCCC(=O)O)n2)cc1,-1.09
6,CC[C@H]1OC(=O)[C@H](C)C(O[C@H]2C[C@@](C)(OC)[C@@H](O)[C@H](C)O2)[C@H](C)[C@@H](OC2O[C@H](C)C[C@H](N(C)C)[C@H]2O)[C@](C)(O)C[C@@H](C)CN(C)[C@H](C)[C@@H](O)[C@]1(C)O (stereo not given in full),0.858
7,CC1=NS(=O)(=O)c2cc(Cl)ccc2N1,1.87
8,CSc1nc(N)c2ncn([C@@H]3O[C@H](COP(=O)(O)OP(=O)(O)OP(=O)(O)O)[C@@H](O)[C@H]3O)c2n1,-1.38
9,NC1=NCC2c3ccccc3Cc3ccccc3N12 (stereo not given),-3.42
10,NCCCCC(=O)O,5.58
11,CN(C)CCC=C1c2ccccc2CCc2ccccc21,-0.87
12,CC(C)(C)NCC(O)c1cc(O)cc(O)c1 (stereo not given),-8.71
13,CCN(CC)CCOCCOC(=O)C1(c2ccccc2)CCCC1,-24.7
14,C=CC(C)=C[C@@]1(C)SC(=O)C(C)=C1O,-13.1
15,COC(=O)[C@H](NC(=O)c1cc(-c2ccccc2)nc2ccccc12)c1ccccc1,-7
16,COc1cc(N)c(Cl)cc1C(=O)OCCN1CCCCC1,0.158
17,CCCN(CCC)CCc1cccc2c1CC(=O)N2,-1.06
18,CCc1ccc2c(-c3cccc(Cl)c3)nc(=O)n(CC)c2n1,-8.81
19,CCCCCCCCc1ccc(-c2ccc(C(=O)O)cc2)cc1,-2.17
20,O=[N+]([O-])c1ccc(CSc2ncnc3c2ncn3[C@@H]2O[C@H](CO)[C@@H](O)[C@H]2O)cc1,-5.43

row,SMILES,GFP increase (activation) [%]
1,N#CC(C#N)=C(N)/C(C#N)=C/c1ccc(O)cc1,-2
2,O=C(O)CC[C@@H](C(=O)O)N1C(=O)c2ccccc2C1=O,0.419
3,CC(=O)OCC1=C(C(=O)O)N2C(=O)[C@@H](NC(=O)Cc3cccs3)[C@H]2SC1,0.0118
4,CN(C)CC[C@@H](c1ccc(Cl)cc1)c1ccccn1,-2.12
5,CC1CNCCN1S(=O)(=O)c1cccc2cnccc12 (stereo not given),-1.09
6,COc1cc(CC(=O)O)ccc1O,-12.9
7,CN1C(=O)CC[C@H]1c1cccnc1,-7.03
8,NOCC(=O)O,13.2
9,NCC1OC(O[C@H]2[C@H](O)[C@@H](OC3C(O)C(N)CC(N)C3OC3OC(CO)C(O)C(O)C3N)O[C@@H]2CO)C(N)C(O)C1O (stereo not given in full),-8.85
10,NCCSSCCN,0.335
11,O=C(CCNNC(=O)c1ccncc1)NCc1ccccc1,-0.742
12,C[C@]12CC[C@@H]3c4ccc(O)cc4CC[C@H]3[C@@H]1CCC2=O,0.253
13,Nc1nc(Cl)nc2c1ncn2[C@@H]1O[C@H](CO)[C@@H](O)[C@H]1O,0.491
14,CNCCC(Oc1ccccc1OC)c1ccccc1 (stereo not given),0.947
15,Cc1nc2ccccn2c(=O)c1CCN1CCC(C(=O)c2ccc(F)cc2)CC1,0.608
16,NC(CCCP(=O)(O)O)C(=O)O (stereo not given),-0.244
17,O=C(O)CC1CCCc2ccccc2C1O (stereo not given),0.363
18,CCN1CCC[C@H]1CNC(=O)c1c(O)c(Cl)cc(Cl)c1OC,-3.41
19,CC[C@H](NC(=O)c1c(C)c(-c2ccccc2)nc2ccccc12)c1ccccc1,-6.85
20,CCOC(=O)C1=C(C)NC(C)=C(C(=O)OC)C1c1cccc(Cl)c1Cl (stereo not given),-11.3
